# Values joined by “and” are separate entries in the source; they are usually repeats but may differ in a detail not shown here. Identical values can stand only once. Where a structure was tested more than once in an assay, its records may differ in their call. Active and inactive are the calls of the source. Entries that show only a call come without a potency. Unless noted, calls follow the shape of the dose curve; as a rule, active = well fitted curve in the direction sought with a large enough effect in the repeat runs; inconclusive = weak or mixed curves; inactive = no such curve, though single readings can be large; an effect the other way counts as inactive or inconclusive.
# Legend:
# [1] = qHTS assay for small molecule agonists of the p53 signaling pathway (AID 651631; calls by dose curve; also: nearly all actives have a fitted effect of over 15% in size; also: potency is read from the fitted curve at half-maximal effect)
# How it was run: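 Beta-lactamase reporter activity under p53 response elements was quantified in HCT-116 cells by FRET fluorescence, following 16 h incubation with test compounds at 37 °C and 2 h substrate development at room temperature.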
# [2] = qHTS assay for small molecules that induce genotoxicity in human embryonic kidney cells expressing luciferase-tagged ATAD5 (AID 651632); also: nearly all actives have a fitted effect of over 15% in size
# How it was run: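 HEK293T cells carrying a luciferase reporter tagged to ATAD5 were exposed to compound or DMSO vehicle for 16 hr at 37C, 5% CO2. Amplite was added, and after 30 min at room temperature luciferase activity was read as a marker of ATAD5 induction.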
# [3] = qHTS assay for small molecule agonists of the p53 signaling pathway - cell viability (AID 651633; calls by dose curve;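 also: p53RE-bla HCT reporter cells with a stable beta-lactamase p53 reporter; nearly all actives have a fitted effect of over 30% in size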)
# How it was run: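 Viability counter-read: CellTiter-Glo luminescence (30 min, room temperature) in the same p53RE-bla plates. These plates had been exposed to compounds for 16 h at 37 C.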
# [4] = qHTS assay for small molecules that induce genotoxicity in human embryonic kidney cells expressing luciferase-tagged ATAD5 - cell viability (AID 651634; calls by dose curve; also: nearly all actives have a fitted effect of over 25% in size)
# How it was run: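 HEK293T cells expressing luciferase-tagged ATAD5 were exposed to compound or DMSO for 15.5 hr at 37C, 5% CO2. Viability was then read as live-cell protease activity by CellTiter-Fluor fluorescence after 30 min at 37C.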
# [5] = qHTS assay for small molecule disruptors of the mitochondrial membrane potential - cell viability (AID 720634; calls by dose curve;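 also: human HepG2 liver cancer cells; nearly all actives have a fitted effect of over 20% in size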)
# How it was run: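 HepG2 cells seeded overnight at 37 C, then exposed to compound or DMSO for 1 hr at 37 C, 5% CO2. m-MPI dye added, then CellTiter-Glo for 30 min at room temperature; viability read as ATP luminescence.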
# [6] = qHTS assay for small molecule disruptors of the mitochondrial membrane potential (AID 720635)
# How it was run: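 Mitochondrial membrane potential tracked with Mito-MPS dye, red aggregates (ex 540/em 590 nm) against green monomers (ex 490/em 535 nm). Compound treatment 1 hr at 37C, dye 30 min in HepG2.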
# [7] = qHTS assay to test for compound auto fluorescence at 590 nm (red) in HepG2 cells (AID 720674)
# How it was run: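 Red autofluorescence (Ex/Em 540/590 nm, Rose Bengal sodium equivalents) was measured in HepG2 cells, 2,000 per well in MEM plus 10% FBS, plated overnight at 37 C. Readings were taken 1 hr after adding 23 nL compound or DMSO, at 37 C and 5% CO2.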
# [8] = qHTS assay to test for compound auto fluorescence at 535 nm (green) in HepG2 cells (AID 720675)
# [9] = qHTS assay to test for compound auto fluorescence at 460 nm (blue) in HEK293 cells (AID 720678)
# How it was run: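 Blue-channel (Ex/Em 405/460 nm) intensity measured in HEK293 cultures after overnight compound exposure at 37C; signal expressed relative to triamterene. Cells plated 2,000 per well in 10% dialyzed FBS medium and allowed 4-5 hr to attach.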
# [10] = qHTS assay to test for compound auto fluorescence at 590 nm (red) in HEK293 cells (AID 720679)
# How it was run: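 Red-channel autofluorescence (Ex/Em 540/590 nm; Rose Bengal sodium reference) was measured after overnight 37C, 5% CO2 exposure of attached HEK293 cells, 2,000 per well in medium with 10% dialyzed FBS.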
# [11] = qHTS assay to test for compound auto fluorescence at 535 nm (green) in HEK293 cells (AID 720680)
# [12] = qHTS assay to test for compound auto fluorescence at 460 nm (blue) in HEK293 cell free culture (AID 720681)
# How it was run: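 Blue fluorescence (Ex 405/Em 460 nm, triamterene-equivalent) was read immediately after pin transfer of compound or DMSO into medium (DMEM, 10% FBS) without cells.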
# [13] = qHTS assay to test for compound auto fluorescence at 535 nm (green) in HEK293 cell free culture (AID 720682)
# How it was run: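 Each library compound, or DMSO control, is added by pintool to medium alone, comprising DMEM and 10% FBS. Emission at 535 nm following 485 nm excitation is quantified against fluorescein.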
# [14] = qHTS assay to test for compound auto fluorescence at 590 nm (red) in HEK293 cell free culture (AID 720683)
# How it was run: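 Red-channel autofluorescence of compounds in culture medium (DMEM, 10% FBS), no cells, measured at 540/590 nm. Rose Bengal sodium is the reference fluorophore for equivalence.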
# [15] = qHTS assay to test for compound auto fluorescence at 590 nm (red) in HepG2 cell free culture (AID 720684)
# How it was run: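 Plate contents were MEM with 10% FBS plus test compound or DMSO, no cells. Fluorescence was recorded with 540 nm excitation and 590 nm emission.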
# [16] = qHTS assay to test for compound auto fluorescence at 460 nm (blue) in HepG2 cell free culture (AID 720685)
# How it was run: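 Compound (23 nL) or DMSO pinned into cell-free MEM with 10% FBS; blue fluorescence read at 405/460 nm excitation/emission, expressed as auto-fluorescence equivalency to triamterene.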
# [17] = qHTS assay to test for compound auto fluorescence at 460 nm (blue) in HepG2 cells (AID 720687)
# How it was run: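 Blue-channel autofluorescence (Ex/Em 405/460 nm, triamterene-equivalent) was measured after 1 hr compound exposure at 37 C, 5% CO2. Cells were HepG2, plated overnight at 37 C in MEM plus 10% FBS.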
# [18] = target: Glucocorticoid receptor (Homo sapiens) (UniProt P04150); assay: qHTS assay to identify small molecule agonists of the glucocorticoid receptor (GR) signaling pathway (AID 720691; active = well fitted activation curve with a large enough effect in the signal ratio in the repeat runs, not every such curve was filed as active; inconclusive = weak or mixed curves, or effect the other way; inactive = no such curve, though single readings can be large or run the other way; the % refers to the signal ratio; also: potency is read from the fitted curve at half-maximal effect); settings: GR-bla HeLa, beta-lactamase reporter ratio, 18 h; activation: at 62.4 µM (top of the series)
# Glucocorticoid receptor (Homo sapiens), sequence (P04150 whole entry, looked up): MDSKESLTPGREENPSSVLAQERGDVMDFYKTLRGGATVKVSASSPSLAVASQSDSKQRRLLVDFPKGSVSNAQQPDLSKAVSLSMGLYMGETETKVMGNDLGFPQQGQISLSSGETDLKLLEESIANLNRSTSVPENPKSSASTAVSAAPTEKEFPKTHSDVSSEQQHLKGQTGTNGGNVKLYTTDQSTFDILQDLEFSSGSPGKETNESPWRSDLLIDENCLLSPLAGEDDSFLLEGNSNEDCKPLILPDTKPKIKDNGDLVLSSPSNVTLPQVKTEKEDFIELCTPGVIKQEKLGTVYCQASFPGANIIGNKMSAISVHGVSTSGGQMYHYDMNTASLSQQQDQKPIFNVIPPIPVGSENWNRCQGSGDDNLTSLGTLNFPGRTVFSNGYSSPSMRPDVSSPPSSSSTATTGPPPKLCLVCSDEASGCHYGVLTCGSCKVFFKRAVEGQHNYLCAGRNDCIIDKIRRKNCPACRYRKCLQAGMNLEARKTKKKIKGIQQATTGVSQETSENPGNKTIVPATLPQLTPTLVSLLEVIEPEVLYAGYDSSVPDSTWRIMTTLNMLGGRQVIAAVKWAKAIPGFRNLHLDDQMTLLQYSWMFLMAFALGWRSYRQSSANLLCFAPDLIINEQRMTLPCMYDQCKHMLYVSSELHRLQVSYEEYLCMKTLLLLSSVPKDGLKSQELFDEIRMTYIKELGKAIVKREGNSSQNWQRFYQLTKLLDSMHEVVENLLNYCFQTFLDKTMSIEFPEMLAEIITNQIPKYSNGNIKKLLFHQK
# How it was run: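 GR-bla HeLa cells (beta-lactamase reporter under glucocorticoid response element) were plated 4 h at 37 C/5% CO2, given compounds in DMSO, and incubated 18 h at 37 C. LiveBLAzer B/G FRET substrate was added for 2 h at room temperature, then fluorescence intensity read.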
# [19] = target: Glucocorticoid receptor (Homo sapiens) (UniProt P04150); assay: qHTS assay to identify small molecule antagonists of the glucocorticoid receptor (GR) signaling pathway (AID 720692; active = well fitted inhibition curve with a large enough effect in the signal ratio in the repeat runs, not every such curve was filed as active; inconclusive = weak or mixed curves, or effect the other way; inactive = no such curve, though single readings can be large or run the other way; the % refers to the signal ratio)
# How it was run: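 GR-bla HeLa cells (beta-lactamase reporter under glucocorticoid response element) were pre-plated 4 h at 37 C, treated with compounds plus 5 nM dexamethasone (final) for 18 h, then read by LiveBLAzer B/G FRET fluorescence after 2 h.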
# [20] = qHTS assay to test for compound auto fluorescence at 535 nm (green) in HepG2 cell free culture (AID 720686)
Compound,Potency [1],Potency [2],Potency [3],Potency [4],Potency [5],Potency [6],outcome [7],Potency [8],Potency [9],outcome [10],outcome [11],Potency [12],outcome [13],outcome [14],outcome [15],Potency [16],Potency [17],Potency [18],Potency [19],Potency [20]
N=C(N)n1cccn1,inactive,inactive,inactive,inactive,inactive,inactive,inactive,inactive,inactive,inactive,inactive,inactive,inactive,inactive,inactive,inactive,inactive,inactive,inactive,
NC(=O)C1c2ccccc2CCc2ccccc21,inactive,inactive,inactive,inactive,inactive,inactive,inactive,inactive,inactive,inactive,inactive,inactive,,inactive,inactive,inactive,inactive,inactive,inactive,inactive
Cc1c(N)nc([C@H](CC(N)=O)NC[C@H](N)C(N)=O)nc1C(=O)N[C@H](C(=O)N[C@H](C)[C@@H](O)[C@H](C)C(=O)N[C@H](C(=O)NCCc1nc(-c2nc(C(=O)NCCCCN=C(N)N)cs2)cs1)[C@@H](C)O)[C@@H](O[C@@H]1O[C@@H](CO)[C@@H](O)[C@H](O)[C@@H]1O[C@H]1O[C@H](CO)[C@@H](O)[C@H](OC(N)=O)[C@@H]1O)c1cnc[nH]1,841 nM (active) and 66.8 nM (active),inactive,inactive,inactive,inactive,inactive,inactive,inactive,inactive,inactive,inactive,inactive,inactive,inactive,inactive,inactive,inactive,848 nM [inconclusive] (active) and inactive,inactive,inactive
CC1(C)CCC(NC(=O)[C@@H](N)CCC(=O)O)CC1,inactive,inactive,inactive,inactive,inactive,inactive,inactive,inactive,inactive,inactive,inactive,inactive,inactive,inactive,inactive,inactive,inactive,inactive,inactive,inactive
CCOc1cc(CC(=O)N[C@@H](CC(C)C)c2ccccc2N2CCCCC2)ccc1C(=O)O,inactive,inactive,inactive,inactive,inactive,inactive,inactive,inactive,inactive,inactive,inactive,inactive,,inactive,inactive,inactive,inactive,8.11 µM (active),,
CCN(CC)C(=O)c1cccnc1,inactive,inactive,inactive,inactive,inactive,inactive,inactive,inactive,inactive,inactive,inactive,inactive,inactive,inactive,inactive,inactive,inactive,inactive,inactive,inactive

# — PubChem BioAssay (Tox21)
